# Screening results deposited in PubChem BioAssay by National Center for Advancing Translational Sciences (NCATS).
# A selection: hits, their analogues and other compounds. The true share with any hit is near 7.3%.
# Gal4-VP16 FLuc = VP16 counterscreen qHTS for inhibitors of ROR gamma transcriptional activity | Drosophila S2 Gal4-VP16 UAS-luciferase, luminescence, 20 h | Potency, µM (titrated, usually from 53.6 µM), most hits filed as inhibitors | actives 3.5% (n = 310,000) | AID 2546, 2010;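 also: Gal4-VP16 expression switched on by copper sulfate through the metallothionein promoter; nearly all actives have a fitted effect of over 50% in size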
# Tau FP inhib = qHTS for Inhibitors of Tau Fibril Formation, Fluorescence Polarization; K18 P301L tau heparin fibrillization, Alexa594 FP, 6 h; Potency, µM (highest dose often 57.7 µM), usual class: inhibitors; actives 0.39% (n = 280,000); AID 1468, 2008; also: nearly all actives have a fitted effect of over 55% in size
#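 Heparin (20 uM) drove fibril formation of recombinant tau K18 P301L, 15 uM unlabeled with 0.24 uM Alexa 594 label, for 6 hr at 37 C in 100 mM sodium acetate pH 7. Fluorescence polarization (555/632 nm) read 1 hr after 30 uM ThT.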
# Tau fluor cs = Counterscreen qHTS for Inhibitors of Tau Fibril Formation, Fluorescence Polarization; tau K18 P301L Alexa594 fluorescence, heparin fibrillization; Potency, µM (highest dose often 57.7 µM); actives 0.93% (n = 280,000); AID 1463, 2008; also: nearly all actives have a fitted effect of over 55% in size
#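 Human K18 P301L tau (15 uM unlabeled plus 0.24 uM Alexa 594-labeled, final) in 100 mM sodium acetate pH 7 was mixed with compound and 20 uM heparin and incubated 6 hr at 37 C.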
# RORgamma inh = qHTS for inhibitors of ROR gamma transcriptional activity; Potency, µM (top dose mostly 53.6 µM), usual class: inhibitors; AID 2551, 2010; Nuclear receptor ROR-gamma (Mus musculus), P51450; Drosophila S2 Gal4-RORgamma UAS-luciferase reporter, 20 h; actives 5.4% (n = 310,000); also: nearly all actives have a fitted effect of over 60% in size
# Target sequence (P51450 whole entry, looked up, the tested form may be a part): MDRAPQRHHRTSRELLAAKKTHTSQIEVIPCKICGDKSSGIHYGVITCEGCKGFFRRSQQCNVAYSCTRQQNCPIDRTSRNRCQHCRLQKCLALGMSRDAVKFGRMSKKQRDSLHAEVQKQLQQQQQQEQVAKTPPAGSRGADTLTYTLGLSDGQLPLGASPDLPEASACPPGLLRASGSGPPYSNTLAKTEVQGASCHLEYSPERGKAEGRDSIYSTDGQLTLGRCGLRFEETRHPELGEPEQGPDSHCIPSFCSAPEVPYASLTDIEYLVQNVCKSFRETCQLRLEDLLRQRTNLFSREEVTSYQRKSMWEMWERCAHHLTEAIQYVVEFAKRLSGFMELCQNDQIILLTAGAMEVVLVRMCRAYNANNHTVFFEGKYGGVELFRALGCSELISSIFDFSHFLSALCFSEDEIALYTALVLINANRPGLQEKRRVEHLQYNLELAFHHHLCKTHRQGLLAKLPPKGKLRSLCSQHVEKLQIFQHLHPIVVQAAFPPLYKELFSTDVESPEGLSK
#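 Luciferase reporter read in Schneider cells carrying Gal4-RORγ (mouse) and UAS-Photinus luciferase; cells given compound 1 h before 700 uM copper sulfate induction, then incubated 20 h at ambient temperature.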
# Tau fibril ThT = qHTS for Inhibitors of Tau Fibril Formation, Thioflavin T Binding; recombinant tau K18 P301L, heparin-induced fibrillization, ThT fluorescence; Potency, µM (doses to about 57.4 µM), usual class: inhibitors; Microtubule-associated protein tau (Homo sapiens), P10636; AID 1460, 2008; actives 2.1% (n = 270,000); also: nearly all actives have a fitted effect of over 55% in size
#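 ThT emission at 510 nm, taken 1 hr after adding 30 uM dye, quantifies aggregates formed when 20 uM heparin acts on human tau K18 P301L for 6 hr at 37 C.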
# Hits are given with their value; – = inactive; ? = inconclusive; · = no result shown; ! = not active in a repeat; [ ] = dose if it differs, or a comment. Calls follow the shape of the dose curve; as a rule, active = well fitted curve in the direction sought with a large enough effect; inconclusive = small, poorly fitted or top-dose-only effect, or another doubt; inactive = no such curve, though single readings can be large; an effect the other way counts as inactive or inconclusive.
SMILES,Gal4-VP16 FLuc,Tau FP inhib,Tau fluor cs,RORgamma inh,Tau fibril ThT
O=C(OCN1C(=O)c2ccccc2C1=O)c1cccc(OC(F)F)c1,–,·,·,–,·
CCc1noc(C)c1C(=O)N1CCSC1=Nc1cccc(Cl)c1C,–,·,·,–,·
O=C(COc1cccc2ccccc12)NNC(=O)c1cnccn1,?,–,–,13µM,–
O=C(/C=C/c1cccs1)Nc1cccc(NC(=O)/C=C/c2cccs2)n1,–,?,?,?,?
Cc1cc(C(=O)N/N=C/c2ccc(N(C)C)cc2)c2ccccc2n1,–,–,–,16µM,?
O=C(Nc1nccs1)c1cc(-c2ccccn2)nc2c(Cl)cccc12,6.3µM,·,·,5µM,·
O=C(ONC1=NCCCCC1)c1cccc([N+](=O)[O-])c1,–,–,–,7.1µM,–
O=C(Nc1ccnn1C1CCN(C(=O)c2cccc(Cl)c2)CC1)C1CCOC1 (centres undefined),–,·,·,–,·
Cc1ccc(-c2csc(NC(=S)NC(=O)c3ccco3)n2)cc1,?,–,–,5.62µM,–
CN1C(=O)/C(=C2/C=Cc3ccccc3N2CCCS(=O)(=O)O)SC1=S,–,–,–,–,25µM
COc1ccc(-c2ccc(N(C)C)cc2)cc1C1C2C=CCCC2(C)C(=O)N1Cc1ccccc1 (centres undefined),–,·,·,–,·
COc1ccc(N=Cc2nc(-c3ccco3)oc2O)cc1,–,–,?,?,16µM
CC(C)(N)C(=O)N[C@@H](Cc1cnc[nH]1)C(=O)N[C@H](Cc1ccc2ccccc2c1)C(=O)N[C@H](Cc1ccccc1)C(=O)N[C@@H](CCCCN)C(N)=O,–,·,·,–,·
O=C(/C=C/c1ccccc1Br)c1ccc2c(c1)OCO2,?,·,·,–,·
Cn1cccc1/C=C1\SC(=S)N(NC(=O)c2ccccc2)C1=O,–,–,?,?,11µM
CCS(=O)(=O)c1ncc(N(Cc2cccc(F)c2)Cc2ccco2)c(C(=O)Nc2ccccc2Cl)n1,·,–,–,·,–
CN(C)c1ccc(-c2nc3ccccn3c2/N=C/c2ccc(Br)cc2)cc1,8.91µM,?,?,7.08µM,14.1µM
Cn1cc([N+](=O)[O-])c(C(=O)Nc2ccc3nc(-c4ccccc4)[nH]c3c2)n1,?,–,?,–,15.8µM
CCCCCCCC/C=C\CCCCCCCC(=O)NCCc1ccc(O)c(O)c1,18µM!,?,14µM![quencher],?,?
CCN(c1ccccc1)S(=O)(=O)c1nnc(NC(=O)COc2ccccc2F)s1,·,?,–,·,4.5µM
O=C(/C=C/Sc1ccccc1)c1ccccc1,?,?,–,?,?
COc1ccc(NCC(=O)N/N=C/C=C\c2ccccc2)cc1,12.6µM,–,–,11.2µM,–
Cc1ccc(C)c(S(=O)(=O)N2CCN(Cc3ccc(O)c4ncccc34)CC2)c1,3.16µM,–,–,2µM,–
COc1ccc(C2NCCc3c2[nH]c2ccccc32)cc1COc1ccc(F)cc1 (centres undefined),8.91µM,–,–,10µM,?
CC(=O)Nc1nc(-c2ccccc2)c(-c2ccccc2)o1,?,–,–,13µM,–
SMILES,Gal4-VP16 FLuc,Tau FP inhib,Tau fluor cs,RORgamma inh,Tau fibril ThT
COc1ccc(N=CC2=C(O)c3ccccc3C2=O)cc1,?,–,–,3.16µM,2.24µM
C[C@H](NC(=O)c1nc[nH]c1C(=O)NCC(=O)OC(C)(C)C)C(=O)OC(C)(C)C,?,–,–,12.6µM,–
Cc1cc(Cl)ccc1NC(=S)NCc1ccco1,10µM,–,–,?,–
O=C(O)c1ccc(-n2c(O)c(C=C3N=c4ccccc4=N3)sc2=S)cc1,–,–,?,–,18µM
O=C(Nc1nc2c(s1)CCc1ccccc1-2)c1cccs1,–,–,?,10µM,?
COc1ccc(C)cc1NCc1cccc(OC)c1OC,–,–,–,17.8µM,–
Cc1cc(C)nc(-n2nc(C)c(Sc3ccc(F)cc3)c2N)n1,3.98µM,–,–,2.24µM,–
COC(=O)NC(/C(C(=O)OC)=C(\C)NCc1ccccc1)c1ccco1 (centres undefined),–[10 µM],–[11.6 µM],–[11.6 µM],–[10 µM],–[11.5 µM]
Cc1ccc(-n2c(C)cc(/C=C3\SC(=O)NC3=O)c2C)cc1,–,·,·,–,·
CCn1c(=O)cc(OCC(=O)N2CCN(c3cccc(Cl)c3)CC2)c2ccccc21,·,–,–,·,–
COc1ccccc1C(=O)NCc1n[nH]c(=S)n1Cc1ccccc1,–,–,–,?,–
O=c1cccccc1NCc1ccccc1,?,–,–,–,–
CC(=O)N1CCc2cc(S(=O)(=O)NCCC(=O)NCCc3ccccc3)ccc21,–,–,–,–,–
Cc1ccc2nc(-c3ccc(NC(=O)COCC(=O)O)cc3)sc2c1,–,–,–,–,–
O=[N+]([O-])c1ccc(O)c(C=Nc2ccc3c(c2)OCCO3)c1,–,–,–,–,–
Cc1ccc(-c2nc(CN(CC3CCC3)CC3CCCO3)c(C)o2)s1 (centres undefined),–,–,–,11.2µM,–
CC(=O)Nc1ccc(NC(=O)C(NS(=O)(=O)c2ccc(Br)s2)c2ccccc2)cc1 (centres undefined),·,–,–,·,–
CCc1ccc(/C=N/NC(=S)NCCc2ccccc2)cc1,?,–,–,14.1µM,–
COc1cccc(NC(=O)NCCCSC2CCCCC2)c1,–,–,?,–,–
